“And” between values parts separate entries of the source, which are not always exact repeats. Identical values can stand only once. Like-named read-outs stand apart in the source and are kept apart here.
How the values were obtained:
Conditions in all cases: concentration: 1 μM, replicates: in singlicate, n = 1
MAP4K3 = system: MAP4K3
MAP4K4 = system: MAP4K4
MAP4K5 = system: MAP4K5
MAPKAPK2 = system: MAPKAPK2
MAPKAPK5 = system: MAPKAPK5
MARK1 = system: MARK1
MARK2 = system: MARK2
MARK3 = system: MARK3
MARK4 = system: MARK4
MAST1 = system: MAST1
MEK1 = system: T1, MEK1
T1 construct: gene MAP2K1

MEK2 = system: T2, MEK2
T2 construct: gene MAP2K2

MEK3 = system: T3, MEK3
T3 construct: gene MAP2K3

MEK4 = system: T4, MEK4
T4 construct: gene MAP2K4

MEK5 = system: T5, MEK5
T5 construct: gene MAP2K5

MEK6 = system: T6, MEK6
T6 construct: gene MAP2K6

MELK = system: MELK
MERTK = system: MERTK
MET = system: MET
MINK = system: T7, MINK
T7 construct: gene MINK1
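Note: KINOMEscan kinase panel screen.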

CCn1cnc2c(N)ncnc21 [GW345098]
%Inh (MAP4K3): 1% | %Inh (MAP4K4): 0% | %Inh (MAP4K5): 0% | %Inh (MAPKAPK2): 0% | %Inh (MAPKAPK5): 10% | %Inh (MARK1): 0% | %Inh (MARK2): 12% | %Inh (MARK3): 4% | %Inh (MARK4): 0% | %Inh (MAST1): 5% | %Inh (MEK1): 26% | %Inh (MEK2): 20% | %Inh (MEK3): 26% | %Inh (MEK4): 11% | %Inh (MEK5): 1% | %Inh (MEK6): 0% | %Inh (MELK): 0% | %Inh (MERTK): 25% | %Inh (MET): 2% | %Inh (MINK): 5%

Cl.Cl.Cl.Fc1ccc(-c2ncn(C3CCNCC3)c2-c2ccnc(Nc3ccccc3)n2)cc1 [SB-238039]
%Inh (MAP4K3; 1 µM): 41% and 5% | %Inh (MAP4K4; 1 µM): 74% and 60% | %Inh (MAP4K5; 1 µM): 94.1% and 85% | %Inh (MAPKAPK2; 1 µM): 2% and 33% | %Inh (MAPKAPK5; 1 µM): 0% and 9% | %Inh (MARK1; 1 µM): 13% and 10% | %Inh (MARK2; 1 µM): 43% and 42% | %Inh (MARK3; 1 µM): 10% and 0% | %Inh (MARK4; 1 µM): 27% and 11% | %Inh (MAST1; 1 µM): 52% and 37% | %Inh (MEK1; 1 µM): 36% and 3% | %Inh (MEK2; 1 µM): 58% and 26% | %Inh (MEK3; 1 µM): 45% and 44% | %Inh (MEK4; 1 µM): 31% and 6% | %Inh (MEK5; 1 µM): 47% and 18% | %Inh (MEK6; 1 µM): 59% and 42% | %Inh (MELK; 1 µM): 51% and 31% | %Inh (MERTK; 1 µM): 15% and 0% | %Inh (MET; 1 µM): 8% and 0% | %Inh (MINK; 1 µM): 89% and 88%

COc1ccc(CNC(=O)NC2CCN(c3ccnc(Nc4ccc(OC)cc4)n3)C2)cc1 (stereo not drawn) [GSK1379727]
%Inh (MAP4K3): 0% | %Inh (MAP4K4): 0% | %Inh (MAP4K5): 0% | %Inh (MAPKAPK2): 20% | %Inh (MAPKAPK5): 0% | %Inh (MARK1): 0% | %Inh (MARK2): 0% | %Inh (MARK3): 0% | %Inh (MARK4): 0% | %Inh (MAST1): 0% | %Inh (MEK1): 0% | %Inh (MEK2): 0% | %Inh (MEK3): 0% | %Inh (MEK4): 17% | %Inh (MEK5): 37% | %Inh (MEK6): 0% | %Inh (MELK): 4% | %Inh (MERTK): 16% | %Inh (MET): 0% | %Inh (MINK): 4%

COc1cc2ncn(-c3cc(OCc4sccc4Cl)c(C(N)=O)s3)c2cc1OC [GSK448459]
%Inh (MAP4K3): 50% | %Inh (MAP4K4): 0% | %Inh (MAP4K5): 99.1% | %Inh (MAPKAPK2): 0% | %Inh (MAPKAPK5): 0% | %Inh (MARK1): 0% | %Inh (MARK2): 0% | %Inh (MARK3): 0% | %Inh (MARK4): 0% | %Inh (MAST1): 0% | %Inh (MEK1): 0% | %Inh (MEK2): 0% | %Inh (MEK3): 0% | %Inh (MEK4): 15% | %Inh (MEK5): 99.8% | %Inh (MEK6): 0% | %Inh (MELK): 0% | %Inh (MERTK): 23% | %Inh (MET): 8% | %Inh (MINK): 50%

O=C(NCCCN1CCOCC1)c1cccc(Nc2nccc(Nc3ccc(Oc4ccccc4)cc3)n2)c1 [GW663929]
%Inh (MAP4K3): 0% | %Inh (MAP4K4): 6% | %Inh (MAP4K5): 0% | %Inh (MAPKAPK2): 0% | %Inh (MAPKAPK5): 0% | %Inh (MARK1): 0% | %Inh (MARK2): 19% | %Inh (MARK3): 8% | %Inh (MARK4): 0% | %Inh (MAST1): 0% | %Inh (MEK1): 71% | %Inh (MEK2): 77% | %Inh (MEK3): 7% | %Inh (MEK4): 21% | %Inh (MEK5): 100% | %Inh (MEK6): 11% | %Inh (MELK): 10% | %Inh (MERTK): 0% | %Inh (MET): 0% | %Inh (MINK): 18%

COc1ccc(S(=O)(=O)NC2CCN(c3cc(C)nc(Nc4cccc(C#N)c4)n3)CC2)cc1.O=C(O)C(F)(F)F [GSK1653539]
%Inh (MAP4K3): 0% | %Inh (MAP4K4): 0% | %Inh (MAP4K5): 0% | %Inh (MAPKAPK2): 0% | %Inh (MAPKAPK5): 0% | %Inh (MARK1): 0% | %Inh (MARK2): 12% | %Inh (MARK3): 0% | %Inh (MARK4): 0% | %Inh (MAST1): 0% | %Inh (MEK1): 0% | %Inh (MEK2): 0% | %Inh (MEK3): 0% | %Inh (MEK4): 0% | %Inh (MEK5): 1% | %Inh (MEK6): 0% | %Inh (MELK): 0% | %Inh (MERTK): 0% | %Inh (MET): 0% | %Inh (MINK): 0%

O=c1cc(N2CCOCC2)nc2n(Cc3cccc(Cl)c3Cl)c(C3CC3)nn12 [GSK2358994]
%Inh (MAP4K3): 0% | %Inh (MAP4K4): 0% | %Inh (MAP4K5): 0% | %Inh (MAPKAPK2): 1% | %Inh (MAPKAPK5): 0% | %Inh (MARK1): 0% | %Inh (MARK2): 0% | %Inh (MARK3): 0% | %Inh (MARK4): 4% | %Inh (MAST1): 4% | %Inh (MEK1): 17% | %Inh (MEK2): 13% | %Inh (MEK3): 22% | %Inh (MEK4): 0% | %Inh (MEK5): 6% | %Inh (MEK6): 17% | %Inh (MELK): 3% | %Inh (MERTK): 34% | %Inh (MET): 0% | %Inh (MINK): 0%

CN1c2ccc(NCc3ccc(F)cc3)cc2-c2c(cnn2C)S1(=O)=O
%Inh (MAP4K3): 1% | %Inh (MAP4K4): 0% | %Inh (MAP4K5): 12% | %Inh (MAPKAPK2): 0% | %Inh (MAPKAPK5): 0% | %Inh (MARK1): 0% | %Inh (MARK2): 0% | %Inh (MARK3): 0% | %Inh (MARK4): 13% | %Inh (MAST1): 11% | %Inh (MEK1): 7% | %Inh (MEK2): 27% | %Inh (MEK3): 13% | %Inh (MEK4): 0% | %Inh (MEK5): 17% | %Inh (MEK6): 0% | %Inh (MELK): 0% | %Inh (MERTK): 0% | %Inh (MET): 3% | %Inh (MINK): 26%

Cc1cn2c(=O)cc(N3CCOCC3)nc2n1Cc1cccc(Cl)c1Cl [GSK2334006]
%Inh (MAP4K3): 5% | %Inh (MAP4K4): 16% | %Inh (MAP4K5): 19% | %Inh (MAPKAPK2): 28% | %Inh (MAPKAPK5): 0% | %Inh (MARK1): 0% | %Inh (MARK2): 0% | %Inh (MARK3): 2% | %Inh (MARK4): 0% | %Inh (MAST1): 0% | %Inh (MEK1): 11% | %Inh (MEK2): 0% | %Inh (MEK3): 0% | %Inh (MEK4): 17% | %Inh (MEK5): 54% | %Inh (MEK6): 0% | %Inh (MELK): 17% | %Inh (MERTK): 5% | %Inh (MET): 0% | %Inh (MINK): 0%
